From PubChem BioAssay (EPA / NIEHS)
Inconclusive results are not listed. Calls of active or inactive are those of the source. How the source made its calls: active means hit-call score of the fitted dose curve at least 0.9, where 1 is the maximum; inconclusive means response in the unintended direction; inactive means score below 0.9.

target: human Serotonin, 5-Hydroxytryptamine Receptor 2A (5HT2A), HTR2A (gene 3356) (UniProt P28223); assay: NVS_GPCR_h5HT2A: NovaScreen (NVS) G Protein-Coupled Receptor Assay for human Serotonin, 5-Hydroxytryptamine Receptor 2A (5HT2A) (AID 2283249)
Summary of the method: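 Radioligand displacement on human cortex tissue extract, counted by filtration and scintillation 1.5 h post-dosing. Initial single-concentration screen at 25 uM in duplicate, concentration series in follow-up; DMSO as baseline.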

human Serotonin, 5-Hydroxytryptamine Receptor 2A (5HT2A), HTR2A (gene 3356), sequence (P28223 whole entry, looked up): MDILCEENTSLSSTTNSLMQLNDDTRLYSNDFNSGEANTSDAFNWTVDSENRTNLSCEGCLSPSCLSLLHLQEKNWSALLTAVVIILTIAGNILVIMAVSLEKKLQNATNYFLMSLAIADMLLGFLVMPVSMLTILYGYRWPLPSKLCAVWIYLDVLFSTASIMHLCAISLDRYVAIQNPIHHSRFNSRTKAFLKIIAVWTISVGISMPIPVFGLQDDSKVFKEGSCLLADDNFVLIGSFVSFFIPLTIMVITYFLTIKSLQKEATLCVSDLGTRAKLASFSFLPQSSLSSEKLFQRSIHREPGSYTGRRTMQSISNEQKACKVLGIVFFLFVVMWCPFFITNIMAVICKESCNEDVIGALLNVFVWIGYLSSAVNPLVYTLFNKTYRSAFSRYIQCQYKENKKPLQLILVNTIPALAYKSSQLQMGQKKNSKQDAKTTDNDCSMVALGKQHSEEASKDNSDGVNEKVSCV

AC50, active:
COc1ccc2cc(S(=O)(=O)N[C@H](CC(=O)N[C@H](Cc3ccc(CN4[C@H](C)CCC[C@@H]4C)cc3)C(=O)N(C)C(C)C)c3ccc4c(c3)OCO4)ccc2c1 7.94 µM
COc1cc(C(=O)NC2CCN(C)CC2)ccc1Nc1ncc2c(n1)N(C1CCCC1)CC(F)(F)C(=O)N2C 23.2 µM
CCN(Cc1cccnc1)C(=O)c1cccc(Cl)c1[C@]1(C)C(=O)N(Cc2ccc(OC)cc2OC)c2ccc(Cl)cc21 15.9 µM
CN(C)C(=O)C1(N2CCCCC2)CCN(CC[C@@]2(c3ccc(Cl)c(Cl)c3)CN(C(=O)c3ccccc3)CCO2)CC1 0.957 µM
O=C1c2ccccc2C(=O)N1CCc1noc(-c2ccc(CN3CCCCCC3)s2)n1 2.4 µM
CCCCCCCCCCCC[N+](C)(C)C 4.04 µM
CCN(CC)C(=O)c1cc(S(=O)(=O)Cc2ccccc2)c(N2CCC(c3ccccc3)CC2)cc1N(CC)CCN(C)C 8.55 µM
CCOC(=O)O[C@H](C)OC(=O)c1ccc2c(c1)cc(C(=O)NC1CCN(C(C)C)CC1)n2Cc1cc(-c2ccc(Cl)s2)on1 23.6 µM

outcome, inactive:
OC12N=C(c3ccccc3)SC1Cc1cc(Cl)ccc12 (stereo unspecified)

target: human Serotonin, 5-Hydroxytryptamine Receptor 5A (5HT5A), HTR5A (gene 3361) (UniProt P47898); assay: NVS_GPCR_h5HT5A: NovaScreen (NVS) G Protein-Coupled Receptor Assay for human Serotonin, 5-Hydroxytryptamine Receptor 5A (5HT5A) (AID 2283251)
Summary of the method: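 Membranes from HEK293 cells, radioligand binding read by filtration and scintillation after 1 h. Single-concentration duplicate testing at 25 uM, then concentration-response for actives; positive-direction fitting relative to DMSO.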

human Serotonin, 5-Hydroxytryptamine Receptor 5A (5HT5A), HTR5A (gene 3361), sequence (P47898 whole entry, looked up): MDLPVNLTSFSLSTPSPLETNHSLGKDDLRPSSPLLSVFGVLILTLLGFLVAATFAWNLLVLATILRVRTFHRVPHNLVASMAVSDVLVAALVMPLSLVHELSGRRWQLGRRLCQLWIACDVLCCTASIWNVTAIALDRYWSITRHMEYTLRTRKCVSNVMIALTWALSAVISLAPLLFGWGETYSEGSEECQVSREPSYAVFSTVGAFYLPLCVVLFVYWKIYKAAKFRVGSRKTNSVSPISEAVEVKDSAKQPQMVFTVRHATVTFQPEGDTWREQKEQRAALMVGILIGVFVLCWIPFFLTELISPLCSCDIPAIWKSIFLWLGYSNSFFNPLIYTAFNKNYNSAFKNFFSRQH

outcome, inactive:
COc1ccc2cc(S(=O)(=O)N[C@H](CC(=O)N[C@H](Cc3ccc(CN4[C@H](C)CCC[C@@H]4C)cc3)C(=O)N(C)C(C)C)c3ccc4c(c3)OCO4)ccc2c1
CN1C(=O)N(c2ccccc2Br)Cc2cnc(Nc3ccc4c(c3)OCC(CO)O4)nc21 (stereo unspecified)
CC(C)(C)c1csc(-c2cc3cc(OCc4ccccc4CC(=O)O)ccc3o2)n1
CC/C(=C(/CC)c1ccc(O)cc1)c1ccc(O)cc1
O=C(O)Cc1cc(I)c(Oc2ccc(O)c(I)c2)c(I)c1

AC50, active:
CN(C)c1ccc(C(=C2C=CC(=[N+](C)C)C=C2)c2ccc(N(C)C)cc2)cc1 1.99 µM
Cc1cc2c(cc1C(F)(F)F)N(C(=O)Nc1ccc(Oc3cccnc3C)nc1)CC2 4.76 µM
CCN(Cc1cccnc1)C(=O)c1cccc(Cl)c1[C@]1(C)C(=O)N(Cc2ccc(OC)cc2OC)c2ccc(Cl)cc21 4.88 µM
Cc1cc(F)ccc1-c1cc(N2CC[C@@H](O)[C@H]2CO)ncc1N(C)C(=O)C(C)(C)c1cc(C(F)(F)F)cc(C(F)(F)F)c1 7.83 µM
CN(C)C(=O)C1(N2CCCCC2)CCN(CC[C@@]2(c3ccc(Cl)c(Cl)c3)CN(C(=O)c3ccccc3)CCO2)CC1 15.7 µM
NCc1cccc(C2CCN(C(=O)c3ccc(C#Cc4ccccc4F)o3)CC2)c1 18.4 µM
CCN(CC)C(=O)c1cc(S(=O)(=O)Cc2ccccc2)c(N2CCC(c3ccccc3)CC2)cc1N(CC)CCN(C)C 4.84 µM
CCOC(=O)O[C@H](C)OC(=O)c1ccc2c(c1)cc(C(=O)NC1CCN(C(C)C)CC1)n2Cc1cc(-c2ccc(Cl)s2)on1 6.7 µM
CCCCCCCCOC(=O)c1cc(O)c(O)c(O)c1 25 µM
O=c1[nH]sc2ccccc12 14.2 µM

target: guinea pig Opioid, Kappa 1 Receptor (OpiateK), OPRK1 (gene 100135587) (UniProt P41144); assay: NVS_GPCR_gOpiateK: NovaScreen (NVS) G Protein-Coupled Receptor Assay for guinea pig Opioid, Kappa 1 Receptor (OpiateK) (AID 2283252);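 further: radioligand displacement from kappa opioid receptor in guinea pig cerebellar membranes; active means reduced radioligand binding relative to DMSO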
Summary of the method: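 Cell-free tissue prep: guinea pig cerebellar membranes, radioligand displacement, 2 h incubation. Readout: filtration plus scintillation counting. Primary single-point 25 uM duplicate; actives retested in concentration series; DMSO negative control.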

guinea pig Opioid, Kappa 1 Receptor (OpiateK), OPRK1 (gene 100135587), sequence (P41144 whole entry, looked up): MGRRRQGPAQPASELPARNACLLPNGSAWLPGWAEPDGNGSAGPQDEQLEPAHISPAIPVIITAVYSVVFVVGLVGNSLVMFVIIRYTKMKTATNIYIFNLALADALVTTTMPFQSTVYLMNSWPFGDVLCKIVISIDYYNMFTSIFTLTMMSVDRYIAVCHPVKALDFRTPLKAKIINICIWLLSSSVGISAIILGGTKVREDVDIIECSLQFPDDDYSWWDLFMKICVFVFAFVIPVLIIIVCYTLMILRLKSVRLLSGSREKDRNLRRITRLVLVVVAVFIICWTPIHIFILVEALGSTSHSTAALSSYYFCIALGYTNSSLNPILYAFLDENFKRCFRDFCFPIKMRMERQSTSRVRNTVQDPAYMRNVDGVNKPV

AC50, active:
COc1ccc2cc(S(=O)(=O)N[C@H](CC(=O)N[C@H](Cc3ccc(CN4[C@H](C)CCC[C@@H]4C)cc3)C(=O)N(C)C(C)C)c3ccc4c(c3)OCO4)ccc2c1 0.548 µM
CN(C)c1ccc(C(=C2C=CC(=[N+](C)C)C=C2)c2ccc(N(C)C)cc2)cc1 4.24 µM
COc1cc(C(=O)NC2CCN(C)CC2)ccc1Nc1ncc2c(n1)N(C1CCCC1)CC(F)(F)C(=O)N2C 23.2 µM
Cc1occc1C(=O)Nc1ccc(C(=O)N2CCC(F)(F)/C(=C\C(=O)N3CCC(N4CCCCC4)CC3)c3ccccc32)cc1 2.49 µM
CCN(Cc1cccnc1)C(=O)c1cccc(Cl)c1[C@]1(C)C(=O)N(Cc2ccc(OC)cc2OC)c2ccc(Cl)cc21 11.1 µM
CN(C)C(=O)C1(N2CCCCC2)CCN(CC[C@@]2(c3ccc(Cl)c(Cl)c3)CN(C(=O)c3ccccc3)CCO2)CC1 5.78 µM
NCc1cccc(C2CCN(C(=O)c3ccc(C#Cc4ccccc4F)o3)CC2)c1 25 µM
CCN(CC)C(=O)c1cc(S(=O)(=O)Cc2ccccc2)c(N2CCC(c3ccccc3)CC2)cc1N(CC)CCN(C)C 23.4 µM
COc1cccc([C@H](O)C2CCN(CCc3ccc(F)cc3)CC2)c1OC 12.1 µM
Clc1cc(Cl)c2c(c1)N=C1CCCCCN1C2 10.5 µM
CC/C(=C(/CC)c1ccc(O)cc1)c1ccc(O)cc1 15.1 µM
CC(C)(O)c1ccc(CNC(=O)c2cccnc2Oc2ccc3nonc3c2)cc1 14.3 µM
O=c1[nH]sc2ccccc12 21.5 µM
c1ccc(C[n+]2cccc3ccccc32)cc1 11.8 µM

outcome, inactive:
CCCCCCCC[Si](OCC)(OCC)OCC
O=C1c2ccccc2C(=O)N1CCc1noc(-c2ccc(CN3CCCCCC3)s2)n1
CCCCOC(=O)c1ccc(O)cc1
